We go through five compounds from PubChem BioAssay (NCATS).

Values without a mark were called inactive. Inconclusive results are not listed. Calls of active or inactive are those of the source. Unless noted, calls follow the shape of the dose curve; as a rule, active = well fitted curve in the direction sought with a large enough effect; inconclusive = small, poorly fitted or top-dose-only effect, or another doubt; inactive = no such curve, though single readings can be large; an effect the other way counts as inactive or inconclusive. A value given as a limit tells only on which side of the number the result lay.

In experiment [1] the target is Lysosomal acid glucosylceramidase (Homo sapiens) (UniProt P04062). Kind of experiment: Glucocerebrosidase-p2 (AID 348; in the data active = potency below about 10 µM; also: potency is read from the fitted curve at half-maximal effect). The note with it: purified GBA, blue fluorogenic substrate, 40 min. An outline of the steps: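 Normal human glucocerebrosidase (0.2 nM) with blue fluorogenic substrate (80 uM final) in citrate/phosphate pH 5.9 with 10mM sodium taurocholate, 0.01% tween-20; 40 min RT, NaOH/glycine stop; fluorescence Ex 365/Em 440; AC50 from a titration from 0.6 nM upwards.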

A short description of experiment [2]: AP1 Signaling Pathway (AID 357; active = well fitted curve in either direction with a large enough effect, not every such curve was filed as active;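 also: ME-180 reporter cells stimulated with EGF at its EC50 level; % is scaled to controls: 0 for no effect and ±100 for the full control effect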). The note with it: ME-180 AP-1-bla reporter, EGF-induced, beta-lactamase ratio, 5 h; at 7.69 µM (top of the series) unless noted. In a few lines:
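Modulation of EGF-driven AP-1 transcription was assessed with a beta-lactamase reporter in ME-180 cells. Compound and EC50 EGF were co-incubated 5 hours at 37 °C before 2.5-hour CCF4 loading at room temperature and dual-emission reading.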

The target of experiment [3] is Cytochrome P450 1A2 (Homo sapiens) (UniProt P05177). Kind of experiment: p450-cyp1a2 (AID 410; calls by dose curve; also: potency is read from the fitted curve at half-maximal effect). To be noted: recombinant CYP1A2, luciferin-ME demethylation, luminescence; series mostly up to 57 µM. An outline of the steps: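 20nM CYP1A2, 100uM Luciferin-ME (=Km), 100mM KPO4; cpd 10 min RT; +NADPH regen, 60 min RT; stop/detect 20 min; luminescence. Normalized to furafylline 57 uM = full inhibition.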

A short description of experiment [4]: NFAT Signaling Pathway (AID 444; active = well fitted curve in either direction with a large enough effect, not every such curve was filed as active;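 also: carbachol stimulus at about its EC50 of 1 µM final; % is scaled to controls: 0 for no effect and ±100 for the full control effect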). To be noted: Jurkat NFAT-bla M1, carbachol, beta-lactamase ratio, 5 h; at 7.69 µM (top of the series) unless noted. In a few lines: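 Jurkat cells with NFAT-driven β-lactamase reporter and co-expressed M1 receptor, stimulated with carbachol (final 1 uM, ~EC50), compound titration, 5 h at 37 °C. CCF4 loaded 1 h at RT; 460/530 nm ratio gave %activity and AC50.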

Experiment [5] in a line: Stat Signaling Pathway (AID 446; active = well fitted curve in either direction with a large enough effect, not every such curve was filed as active;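 also: ME-180 cervical cancer cells given 40 pM IL-6 alongside compound; SIE-controlled beta-lactamase reporter measured as 460/530 nm FRET emission ratio; % is scaled to controls: 0 for no effect and ±100 for the full control effect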). The note with it: ME-180 (cervical carcinoma) SIE beta-lactamase reporter, IL-6 stimulated, 5 h; at 7.69 µM (top of the series) unless noted. In a few lines: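 Emission at 460 and 530 nm (excitation 405 nm) reports SIE-controlled beta-lactamase in ME-180 cells. Cells received compound with 40 pM IL-6 for 5 hrs at 37 C; data scaled between 300 pM IL-6 and 125 nM JAK-inhibitor controls.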

Experiment [6] concerns the target Glucocorticoid receptor (Homo sapiens) (UniProt P04150). In words: GR-EFC Redistribution (AID 451; calls by dose curve; also: potency is read from the fitted curve at half-maximal effect). The note with it: CHO-K1 GR-EFC translocation, beta-gal luminescence, 2 h. An outline of the steps: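 CHO-K1 cells expressing nuclear EA and GR-ED fragments of b-gal; compounds titrated up to 46 uM final, 2 h at 37 C. GR nuclear translocation read as complemented b-gal luminescence after 1 h RT detection.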

For experiment [7], the target named is Mitogen-activated protein kinase 10 (Mus musculus) (UniProt Q61831). In words: JNK3 AlphaScreen Assay (AID 530; active = well fitted curve in either direction with a large enough effect, not every such curve was filed as active;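 also: kinase came from lysate of stimulated human HepG2 cells; signal reports phosphorylation of biotinylated GST-cJun 1-79 at Ser73 with 10 µM ATP; % is scaled to controls: 0 for no effect and ±100 for the full control effect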). The note with it: JNK3 lysate, c-Jun phosphorylation; series mostly up to 57.1 µM. In a few lines:
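HepG2 lysate (IL-1b/TNFa pre-activated) + biotin-GST-cJun 1-79 + anti-pSer73 cJun; cpd titration, 15 min RT; ATP 10 uM start; Tris pH 7.6, MgCl2, DTT, vanadate; beads in EDTA buffer; AlphaScreen.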

The target of experiment [8] is 3',5'-cyclic-AMP phosphodiesterase 4B (Homo sapiens) (UniProt Q07343). In words: qHTS Assay for Inhibitors of PDE-IV (AID 607; active = well fitted activation curve with a large enough effect in the main read-out, with a control signal flat, not every such curve was filed as active; also: % of control where 0% means no effect). To be noted: HEK293 ACTOne CNG channel cells, membrane potential fluorescence; series mostly up to 22.9 µM. In a few lines: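 The readout is membrane depolarisation from a cAMP-sensing CNG channel, detected with a potential dye at ex 535/em 590. Cells were HEK293-derived (endogenous PDE-IV) at 1000 cells/well, titrated up to 22.9 uM final.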

Experiment [9] deals with Cytochrome P450 3A4 (Homo sapiens) (UniProt P08684). Kind of experiment: qHTS Assay for Activators of Cytochrome P450 3A4 (AID 885). Also: nearly all actives have a fitted effect of over 65% in size. To be noted: recombinant CYP3A4, Luciferin-PPXE luminescence, 60 min; series mostly up to 57.1 µM. In a few lines:
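Activators are scored by enhanced luminescence from CYP3A4 conversion of luciferin-PPXE (25uM, equal to KM) to luciferin, after 60 min at RT with an NADPH-regenerating system.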

Experiment [10] deals with Dual specificity protein kinase CLK4 (Homo sapiens) (UniProt Q9HAZ1). In words: qHTS Assay for Inhibitors of CDC-like Kinase 4 (Kinase-Glo Assay) (AID 1770). Also: nearly all actives have a fitted effect of over 65% in size. Also: potency is read from the fitted curve at half-maximal effect. The note with it: recombinant Clk4, Kinase-Glo ATP depletion luminescence; series mostly up to 66.7 µM. In a few lines: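 Recombinant human Clk4 (25 nM) phosphorylated RS repeat peptide (100 uM) with 1 uM ATP in Tris pH 7.5/MgCl2/EGTA/DTT/Triton buffer for 4.5 h at room temperature. Residual ATP was quantified by Kinase-Glo luciferase luminescence.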
A general note: qHTS replaces the single test concentration by a dilution series.

Experiment [11] shares this target. In words: qHTS Assay for Inhibitors of CDC-like Kinase 4 (ADP-Glo Assay) (AID 1771). Also: nearly all actives have a fitted effect of over 70% in size. Also: potency is read from the fitted curve at half-maximal effect. To be noted: recombinant CLK4, ADP-Glo luminescence; series mostly up to 80 µM. In a few lines: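 25 nM Clk4, 100 uM RS peptide, 1 uM ATP (final); 2 mM MgCl2, 0.5 mM EGTA, 2.5 mM DTT, 0.01% Triton X-100; 1 hr RT. ADP-Glo readout: ATP depletion 45 min, conversion/luciferase 30 min, luminescence.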

The target of experiment [12] is Ubiquitin carboxyl-terminal hydrolase 1 (Homo sapiens) (UniProt O94782). In words: Inhibitors of USP1/UAF1: Pilot qHTS (AID 504865).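 Also: rhodamine fluorescence freed from ubiquitin-rhodamine substrate followed over time; top concentration of the series differs between compounds; % is scaled to controls: 0 for no effect and ±100 for the full control effect; nearly all actives have a fitted effect of over 35% in size.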 To be noted: purified USP1/UAF1, Ub-rhodamine cleavage fluorescence; series mostly up to 54.9 µM. In a few lines:
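USP1/UAF1 complex (1nM) preincubated with compound 15 min at room temperature, then Ub-Rho substrate (150nM final) added. Fluorescence read kinetically at 480/540 nm, 6 reads every 60 seconds. Buffer: 50mM HEPES pH 7.8, 0.5mM EDTA, 0.1 mg/ml BSA, 1mM TCEP, 0.01% Tween-20.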

The nature of experiment [13]: Primary qHTS for small molecule stabilizers of the endoplasmic reticulum resident proteome: Secreted ER Calcium Modulated Protein (SERCaMP) assay (AID 1508630). Also: % is scaled to controls: 0 for no effect and ±100 for the full control effect. To be noted: SH-SY5Y GLuc-SERCaMP (Gaussia luciferase released on ER calcium loss) secretion, thapsigargin, luminescence; series mostly up to 38.4 µM. An outline of the steps: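 The SH-SY5Y reporter protocol was run at 3 concentrations up to 38.3 uM (primary) or 11 concentrations (follow-up): 16 h compound, 100 nM thapsigargin for 4 h, then extracellular luciferase luminescence.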

Experiment [14] has as its target Glucocorticoid receptor (Homo sapiens) (UniProt P04150). Kind of experiment: GR-GFP Redistribution (AID 450;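 active = compounds whose dose series gives a full or clear partial fitted curve of increased nuclear translocation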; also: potency is read from the fitted curve at half-maximal effect). The note with it: U2OS GR-GFP nuclear translocation, laser cytometry, 2 h.
The target of experiment [15] is Cytochrome P450 2D6 (Homo sapiens) (UniProt P10635). In words: qHTS Assay for Inhibitors and Substrates of Cytochrome P450 2D6 (AID 891). Also: potency is read from the fitted curve at half-maximal effect; nearly all actives have a fitted effect of over 60% in size. To be noted: recombinant CYP2D6, luciferin-ME EGE luminescence; series mostly up to 57.1 µM. An outline of the steps:
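Luminescent read-out of luciferin formed by 5 nM human CYP2D6 demethylating 30 uM Luciferin-ME EGE (Km level) over 60 min at room temperature after NADPH regeneration addition. Data normalized to full inhibition by 1.43 uM quinidine.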

The target in experiment [16] is Cytochrome P450 3A4 (Homo sapiens) (UniProt P08684). In words: qHTS Assay for Inhibitors and Substrates of Cytochrome P450 3A4 (AID 884). Also: potency is read from the fitted curve at half-maximal effect; nearly all actives have a fitted effect of over 50% in size. To be noted: recombinant CYP3A4, Luciferin-PPXE luminescence; series mostly up to 57.1 µM. In a few lines:
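Luminescent readout of luciferin produced by CYP3A4 (20 nM) dealkylation of Luciferin-PPXE, 25 uM (its KM). NADPH-driven reaction ran 60 min at RT after 10 min compound preincubation; data scaled to 57 uM ketoconazole as 100% inhibition.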

Lysosomal acid glucosylceramidase (Homo sapiens), sequence (P04062 whole entry, looked up): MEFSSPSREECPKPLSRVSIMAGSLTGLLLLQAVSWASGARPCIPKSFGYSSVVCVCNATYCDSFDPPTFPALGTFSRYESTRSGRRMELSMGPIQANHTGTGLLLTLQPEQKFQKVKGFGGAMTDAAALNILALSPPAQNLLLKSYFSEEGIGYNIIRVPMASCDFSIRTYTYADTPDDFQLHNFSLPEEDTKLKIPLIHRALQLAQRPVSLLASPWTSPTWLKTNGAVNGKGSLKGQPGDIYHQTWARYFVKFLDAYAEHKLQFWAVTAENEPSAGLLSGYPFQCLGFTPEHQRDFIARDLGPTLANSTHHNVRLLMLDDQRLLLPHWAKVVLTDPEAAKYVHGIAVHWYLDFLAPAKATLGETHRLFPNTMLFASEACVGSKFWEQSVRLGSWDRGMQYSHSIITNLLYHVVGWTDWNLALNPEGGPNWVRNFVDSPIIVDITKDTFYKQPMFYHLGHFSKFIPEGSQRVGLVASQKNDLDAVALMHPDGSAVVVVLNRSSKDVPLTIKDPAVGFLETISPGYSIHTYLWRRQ
Cytochrome P450 3A4 (Homo sapiens), sequence (P08684 whole entry, looked up): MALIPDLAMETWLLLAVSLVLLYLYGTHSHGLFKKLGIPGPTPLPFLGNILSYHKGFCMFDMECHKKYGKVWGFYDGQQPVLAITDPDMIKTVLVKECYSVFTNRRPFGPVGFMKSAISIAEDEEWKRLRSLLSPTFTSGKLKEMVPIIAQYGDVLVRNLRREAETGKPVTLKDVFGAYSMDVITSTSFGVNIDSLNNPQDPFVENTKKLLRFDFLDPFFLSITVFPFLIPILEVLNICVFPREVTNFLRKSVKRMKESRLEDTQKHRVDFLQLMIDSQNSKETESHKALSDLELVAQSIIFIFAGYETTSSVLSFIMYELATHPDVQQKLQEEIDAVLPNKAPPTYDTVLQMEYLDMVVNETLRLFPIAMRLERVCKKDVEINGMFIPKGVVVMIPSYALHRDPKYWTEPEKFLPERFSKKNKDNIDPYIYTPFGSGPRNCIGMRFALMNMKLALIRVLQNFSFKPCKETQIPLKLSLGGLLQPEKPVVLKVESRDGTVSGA
Glucocorticoid receptor (Homo sapiens), sequence (P04150 whole entry, looked up, the tested form may be a part): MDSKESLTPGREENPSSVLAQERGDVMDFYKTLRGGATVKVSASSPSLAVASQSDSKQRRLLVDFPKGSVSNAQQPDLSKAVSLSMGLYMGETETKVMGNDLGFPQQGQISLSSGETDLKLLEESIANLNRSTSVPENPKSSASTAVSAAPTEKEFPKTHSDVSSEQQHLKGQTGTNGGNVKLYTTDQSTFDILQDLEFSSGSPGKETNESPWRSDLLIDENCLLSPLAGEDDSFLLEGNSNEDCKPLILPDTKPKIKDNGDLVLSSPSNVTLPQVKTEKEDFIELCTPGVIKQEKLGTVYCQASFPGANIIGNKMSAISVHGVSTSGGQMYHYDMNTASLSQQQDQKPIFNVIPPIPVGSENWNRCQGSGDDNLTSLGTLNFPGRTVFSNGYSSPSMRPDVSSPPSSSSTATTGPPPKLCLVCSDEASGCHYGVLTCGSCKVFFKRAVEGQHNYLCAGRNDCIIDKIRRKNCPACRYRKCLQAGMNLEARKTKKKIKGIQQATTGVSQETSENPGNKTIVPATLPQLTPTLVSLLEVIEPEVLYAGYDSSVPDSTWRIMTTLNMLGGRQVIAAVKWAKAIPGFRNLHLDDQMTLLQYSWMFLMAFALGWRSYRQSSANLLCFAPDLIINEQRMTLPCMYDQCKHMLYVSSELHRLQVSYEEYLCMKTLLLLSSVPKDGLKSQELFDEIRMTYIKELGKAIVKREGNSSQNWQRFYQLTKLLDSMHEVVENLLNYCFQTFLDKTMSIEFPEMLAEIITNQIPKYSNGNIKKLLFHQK
Dual specificity protein kinase CLK4 (Homo sapiens), sequence (Q9HAZ1 whole entry, looked up): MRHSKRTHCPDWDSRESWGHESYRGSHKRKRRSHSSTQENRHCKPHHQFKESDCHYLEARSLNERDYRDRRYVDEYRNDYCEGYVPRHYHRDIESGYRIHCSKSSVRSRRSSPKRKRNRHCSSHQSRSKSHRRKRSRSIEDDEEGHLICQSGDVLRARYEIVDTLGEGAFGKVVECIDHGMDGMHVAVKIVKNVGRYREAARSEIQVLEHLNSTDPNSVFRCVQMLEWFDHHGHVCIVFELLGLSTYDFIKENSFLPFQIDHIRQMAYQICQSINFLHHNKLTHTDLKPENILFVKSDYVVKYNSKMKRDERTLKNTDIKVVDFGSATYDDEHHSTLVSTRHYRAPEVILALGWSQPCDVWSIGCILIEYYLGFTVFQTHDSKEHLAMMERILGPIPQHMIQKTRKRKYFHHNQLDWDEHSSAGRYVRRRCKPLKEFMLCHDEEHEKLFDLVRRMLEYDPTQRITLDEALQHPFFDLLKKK
Cytochrome P450 1A2 (Homo sapiens), sequence (P05177 whole entry, looked up): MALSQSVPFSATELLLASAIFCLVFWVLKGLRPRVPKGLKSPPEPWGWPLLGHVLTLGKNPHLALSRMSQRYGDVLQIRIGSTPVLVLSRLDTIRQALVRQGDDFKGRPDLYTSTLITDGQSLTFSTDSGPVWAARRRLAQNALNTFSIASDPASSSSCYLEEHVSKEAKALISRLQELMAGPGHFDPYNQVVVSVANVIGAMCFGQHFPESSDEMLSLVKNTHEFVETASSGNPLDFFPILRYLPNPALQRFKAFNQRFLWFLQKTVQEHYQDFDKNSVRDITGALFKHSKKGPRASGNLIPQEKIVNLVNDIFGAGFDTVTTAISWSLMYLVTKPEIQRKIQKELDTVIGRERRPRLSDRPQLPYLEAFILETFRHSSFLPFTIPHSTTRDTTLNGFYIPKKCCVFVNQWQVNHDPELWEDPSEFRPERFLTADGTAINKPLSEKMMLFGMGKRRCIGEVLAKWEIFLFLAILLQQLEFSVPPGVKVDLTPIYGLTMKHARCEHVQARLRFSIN
3',5'-cyclic-AMP phosphodiesterase 4B (Homo sapiens), sequence (Q07343 whole entry, looked up): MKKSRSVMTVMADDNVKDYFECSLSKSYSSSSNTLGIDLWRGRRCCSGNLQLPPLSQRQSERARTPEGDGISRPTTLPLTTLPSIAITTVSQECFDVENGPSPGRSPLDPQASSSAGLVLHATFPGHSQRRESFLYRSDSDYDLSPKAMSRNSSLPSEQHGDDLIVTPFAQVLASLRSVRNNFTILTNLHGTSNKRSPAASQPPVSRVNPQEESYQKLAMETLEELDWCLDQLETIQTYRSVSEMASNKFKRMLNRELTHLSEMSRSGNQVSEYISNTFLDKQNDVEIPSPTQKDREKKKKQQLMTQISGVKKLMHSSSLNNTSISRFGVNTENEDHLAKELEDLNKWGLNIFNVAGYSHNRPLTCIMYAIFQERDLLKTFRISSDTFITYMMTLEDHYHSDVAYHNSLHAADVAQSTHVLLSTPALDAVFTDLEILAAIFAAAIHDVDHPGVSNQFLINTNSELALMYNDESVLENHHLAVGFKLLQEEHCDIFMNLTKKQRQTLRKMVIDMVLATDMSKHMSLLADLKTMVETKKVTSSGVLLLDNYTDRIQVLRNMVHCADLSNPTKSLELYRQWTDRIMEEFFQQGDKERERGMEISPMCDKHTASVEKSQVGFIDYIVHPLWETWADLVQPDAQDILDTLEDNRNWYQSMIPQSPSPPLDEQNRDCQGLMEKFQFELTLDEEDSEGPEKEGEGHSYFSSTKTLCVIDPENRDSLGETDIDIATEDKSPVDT
Ubiquitin carboxyl-terminal hydrolase 1 (Homo sapiens), sequence (O94782 whole entry, looked up): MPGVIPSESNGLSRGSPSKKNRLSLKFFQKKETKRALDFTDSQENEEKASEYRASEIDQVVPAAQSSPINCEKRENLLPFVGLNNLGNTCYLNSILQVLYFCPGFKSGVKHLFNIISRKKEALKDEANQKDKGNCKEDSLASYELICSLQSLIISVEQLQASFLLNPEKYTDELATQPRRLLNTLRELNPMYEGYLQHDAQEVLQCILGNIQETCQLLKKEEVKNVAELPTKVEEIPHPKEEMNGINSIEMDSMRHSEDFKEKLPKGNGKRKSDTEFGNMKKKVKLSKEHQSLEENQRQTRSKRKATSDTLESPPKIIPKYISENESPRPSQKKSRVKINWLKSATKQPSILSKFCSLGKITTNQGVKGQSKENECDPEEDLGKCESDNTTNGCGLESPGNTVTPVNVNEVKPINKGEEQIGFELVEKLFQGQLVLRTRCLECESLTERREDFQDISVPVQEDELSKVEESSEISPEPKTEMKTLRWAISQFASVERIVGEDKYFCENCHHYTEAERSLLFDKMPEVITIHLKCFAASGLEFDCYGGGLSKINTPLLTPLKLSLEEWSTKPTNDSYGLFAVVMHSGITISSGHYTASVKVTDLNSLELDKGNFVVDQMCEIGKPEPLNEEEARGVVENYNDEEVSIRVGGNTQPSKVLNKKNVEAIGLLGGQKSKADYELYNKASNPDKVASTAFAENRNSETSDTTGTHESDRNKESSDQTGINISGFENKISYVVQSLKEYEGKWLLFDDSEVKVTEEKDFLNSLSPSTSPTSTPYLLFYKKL
Cytochrome P450 2D6 (Homo sapiens), sequence (P10635 whole entry, looked up): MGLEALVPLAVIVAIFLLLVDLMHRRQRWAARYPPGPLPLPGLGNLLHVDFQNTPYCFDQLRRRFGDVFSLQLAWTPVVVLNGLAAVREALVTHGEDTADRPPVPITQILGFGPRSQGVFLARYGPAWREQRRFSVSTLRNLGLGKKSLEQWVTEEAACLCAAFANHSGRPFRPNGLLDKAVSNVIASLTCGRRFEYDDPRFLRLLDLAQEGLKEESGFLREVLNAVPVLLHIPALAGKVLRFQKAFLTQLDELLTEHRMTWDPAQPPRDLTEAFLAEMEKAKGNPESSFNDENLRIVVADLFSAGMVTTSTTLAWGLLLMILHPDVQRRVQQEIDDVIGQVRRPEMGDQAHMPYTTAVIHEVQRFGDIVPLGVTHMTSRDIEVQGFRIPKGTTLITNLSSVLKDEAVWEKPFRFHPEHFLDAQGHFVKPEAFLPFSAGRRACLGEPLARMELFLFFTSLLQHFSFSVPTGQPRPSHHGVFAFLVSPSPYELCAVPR

On to `CNc1nc(-c2cccc(NS(C)(=O)=O)c2)nc2ccccc12`, for which the Potency in experiment [1] was over 11.4 µM; in [3], 0.398 µM (active); in experiment [6], over 46 µM; in experiment [10], 14.1 µM (active); in experiment [11], 22.4 µM (active). Also, the activity change, negative = inhibition in [2] was -8.82%; in experiment [4], 6.53%. The activity, negative = inhibition in [5] was -10.2%. Further, the Potency result in [7], in experiment [8], in [9] and in [12] was “inactive” each time. For the same compound, the result in [13] was inactive.
Turning to `c1cncc(-c2ccc3ncnc(NC4CCNCC4)c3c2)c1`, the Potency in experiment [1] was over 11.4 µM; in experiment [3], 12.6 µM (active); in experiment [14], over 46 µM; in experiment [6], over 46 µM; in experiment [10], 14.1 µM (active); in experiment [11], 15.8 µM (active). In addition, the activity change, negative = inhibition in experiment [2] is 5.15%; in experiment [4], 13.2%. In addition, in experiment [5], the activity, negative = inhibition is 3.6%. The Potency entry in experiment [7], in [8], in experiment [9] and in experiment [12] was “inactive” in each case. In addition, in experiment [13], the outcome was inactive.
Consider `CN(C)Cc1ccccc1-c1nccc(N(C)Cc2ccco2)n1`, for which the Potency in experiment [1] was over 11.4 µM; in experiment [3], 7.94 µM (active); in experiment [14] it was over 46 µM; in [6], over 46 µM; in [15], 0.794 µM (active). Also, the activity change, negative = inhibition in experiment [2] was -20%; in [4], -23.2%. In addition, the activity, negative = inhibition in experiment [5] was 0.0679%. The Potency entry in experiment [7], in [9], in [10], in experiment [11] and in [12] was “inactive” in each case. Moreover, the result in experiment [13] was inactive.
Regarding `c1cncc(-c2cc(NCc3cccs3)ncn2)c1`, the Potency in experiment [1] was over 11.4 µM; in experiment [3] it was 1 µM (active); in experiment [14] it was over 46 µM; in experiment [6], over 46 µM; in [16], 2.51 µM (active); in experiment [10], 25.1 µM (active). Also, the Potency in [11] was 28.2 µM (active). Besides, the figures for the activity change, negative = inhibition in experiment [2] and in experiment [4] were 19% and 11.4%, respectively. Further, the activity, negative = inhibition in [5] was 7.74%. The Potency result in [7], in [8], in experiment [9] and in [12] was “inactive” throughout. Moreover, the result in experiment [13] was inactive.
`COCCn1c(=O)c(C)nc2cnc(OC)nc21`: the figures for the Potency in [1], in experiment [14] and in experiment [6] were over 11.4 µM, over 9.22 µM and over 46 µM, respectively. For the same compound, the activity change, negative = inhibition in [2] is -9.91%; in [4], 5.14%. For the same compound, the activity, negative = inhibition in experiment [5] was -16.1%. Also, the Potency result in experiment [7], in [8], in experiment [9], in experiment [10], in experiment [11] and in experiment [12] was “inactive” in each case. The result in experiment [13] was inactive.
